# Measured values taken from publication PMC7862700, “An all-to-all approach to the identification of sequence-specific readers for epigenetic DNA modifications on cytosine”.
# How the values were obtained:
# Test in all cases: DAPPL (digital affinity profiling via proximity ligation, sequencing); 10 mM Tris-HCl pH 7.5, 50 mM NaCl, 1 mM DTT, 4% glycerol, room temperature, 30 min; GST-TFs on glutathione beads, 16-mer random dsDNA library, 0.1% formaldehyde crosslink after washing; high values mean tight binding
# FLI1 = target: T1, FLI1 (Homo sapiens, UniProt Q01543 1-452); conditions: protein: recombinant; tags: N-terminal GST; dsDNA, one strand shown
# T1 sequence: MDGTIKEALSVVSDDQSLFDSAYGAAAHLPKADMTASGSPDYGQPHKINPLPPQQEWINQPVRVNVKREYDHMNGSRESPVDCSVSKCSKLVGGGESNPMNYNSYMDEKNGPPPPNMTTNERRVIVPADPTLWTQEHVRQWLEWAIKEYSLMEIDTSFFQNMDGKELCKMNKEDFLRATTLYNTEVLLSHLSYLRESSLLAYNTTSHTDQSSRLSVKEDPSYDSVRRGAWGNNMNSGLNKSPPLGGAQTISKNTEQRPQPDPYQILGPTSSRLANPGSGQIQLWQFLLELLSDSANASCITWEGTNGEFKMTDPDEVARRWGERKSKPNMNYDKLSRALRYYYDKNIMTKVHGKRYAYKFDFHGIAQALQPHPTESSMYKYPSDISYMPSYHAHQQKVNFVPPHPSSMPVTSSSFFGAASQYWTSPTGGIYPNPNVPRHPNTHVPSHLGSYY
# Method in brief: (§1)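 Binding signal is each hexamer's read frequency for a factor divided by its frequency in the tag-only sample. The factors were GST-fused human transcription factors from yeast, captured on glutathione beads, DNA-barcoded and pooled with that sample. Pools were incubated with 200 nmole of a random double-stranded 16-mer DNA library in Tris/NaCl/DTT/glycerol buffer at room temperature for 30 min, then washed, crosslinked with 0.1% formaldehyde, proximity-ligated with BsaI/T4 ligase (1 h, 37 °C), PCR-amplified and sequenced on an Illumina NextSeq500.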
# ELK1 = target: T2, ELK1 (Homo sapiens, UniProt P19419 1-428); conditions: protein: recombinant; tags: N-terminal GST; dsDNA, one strand shown
# T2 sequence: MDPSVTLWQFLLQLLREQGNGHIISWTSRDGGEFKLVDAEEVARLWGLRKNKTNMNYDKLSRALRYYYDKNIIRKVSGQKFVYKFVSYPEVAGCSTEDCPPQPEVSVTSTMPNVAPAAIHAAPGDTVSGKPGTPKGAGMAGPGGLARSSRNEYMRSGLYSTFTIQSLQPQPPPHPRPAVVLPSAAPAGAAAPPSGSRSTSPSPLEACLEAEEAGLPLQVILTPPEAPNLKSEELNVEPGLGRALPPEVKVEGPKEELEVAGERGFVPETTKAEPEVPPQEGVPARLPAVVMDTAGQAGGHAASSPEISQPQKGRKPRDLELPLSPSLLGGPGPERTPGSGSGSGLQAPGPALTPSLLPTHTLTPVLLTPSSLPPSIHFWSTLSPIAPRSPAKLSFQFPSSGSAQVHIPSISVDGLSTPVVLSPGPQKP
# Method in brief: as §1
# GABPA = target: T3, GABPA (Homo sapiens, UniProt Q06546 1-454); conditions: protein: recombinant; tags: N-terminal GST; dsDNA, one strand shown
# T3 sequence: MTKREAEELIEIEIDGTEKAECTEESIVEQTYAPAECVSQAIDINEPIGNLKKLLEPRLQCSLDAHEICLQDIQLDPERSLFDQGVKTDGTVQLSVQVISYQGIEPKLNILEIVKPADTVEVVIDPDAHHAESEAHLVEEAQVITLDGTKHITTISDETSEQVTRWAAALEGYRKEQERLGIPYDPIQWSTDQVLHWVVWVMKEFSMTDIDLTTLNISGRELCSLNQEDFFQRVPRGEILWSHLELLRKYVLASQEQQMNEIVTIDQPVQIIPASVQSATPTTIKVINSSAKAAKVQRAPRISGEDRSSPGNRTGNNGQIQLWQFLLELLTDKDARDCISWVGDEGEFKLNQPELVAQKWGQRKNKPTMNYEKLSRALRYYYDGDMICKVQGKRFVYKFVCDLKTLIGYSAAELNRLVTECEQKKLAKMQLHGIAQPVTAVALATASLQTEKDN
# Method in brief: as §1
# ERG = target: T4, ERG (Homo sapiens, UniProt P11308 1-479); conditions: protein: recombinant; tags: N-terminal GST; dsDNA, one strand shown
# T4 sequence: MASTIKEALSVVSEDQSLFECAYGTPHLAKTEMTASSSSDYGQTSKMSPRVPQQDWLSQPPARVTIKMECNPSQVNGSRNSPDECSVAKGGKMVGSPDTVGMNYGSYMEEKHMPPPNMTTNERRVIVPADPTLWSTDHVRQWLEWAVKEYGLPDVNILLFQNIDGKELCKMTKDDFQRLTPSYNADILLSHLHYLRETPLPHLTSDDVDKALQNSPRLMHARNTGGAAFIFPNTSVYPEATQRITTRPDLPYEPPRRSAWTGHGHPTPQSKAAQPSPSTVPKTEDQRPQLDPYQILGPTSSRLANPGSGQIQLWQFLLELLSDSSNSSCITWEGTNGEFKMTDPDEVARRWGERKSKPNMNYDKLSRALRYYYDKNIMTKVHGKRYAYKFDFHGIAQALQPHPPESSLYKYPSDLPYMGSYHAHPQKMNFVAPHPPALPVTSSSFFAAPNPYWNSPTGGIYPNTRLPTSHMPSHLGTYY
# Method in brief: as §1
# ELF1 = ELF1 (Homo sapiens, UniProt P32519 1-619); conditions: protein: recombinant; tags: N-terminal GST; dsDNA, one strand shown
# Sequence of ELF1 (P32519 whole entry): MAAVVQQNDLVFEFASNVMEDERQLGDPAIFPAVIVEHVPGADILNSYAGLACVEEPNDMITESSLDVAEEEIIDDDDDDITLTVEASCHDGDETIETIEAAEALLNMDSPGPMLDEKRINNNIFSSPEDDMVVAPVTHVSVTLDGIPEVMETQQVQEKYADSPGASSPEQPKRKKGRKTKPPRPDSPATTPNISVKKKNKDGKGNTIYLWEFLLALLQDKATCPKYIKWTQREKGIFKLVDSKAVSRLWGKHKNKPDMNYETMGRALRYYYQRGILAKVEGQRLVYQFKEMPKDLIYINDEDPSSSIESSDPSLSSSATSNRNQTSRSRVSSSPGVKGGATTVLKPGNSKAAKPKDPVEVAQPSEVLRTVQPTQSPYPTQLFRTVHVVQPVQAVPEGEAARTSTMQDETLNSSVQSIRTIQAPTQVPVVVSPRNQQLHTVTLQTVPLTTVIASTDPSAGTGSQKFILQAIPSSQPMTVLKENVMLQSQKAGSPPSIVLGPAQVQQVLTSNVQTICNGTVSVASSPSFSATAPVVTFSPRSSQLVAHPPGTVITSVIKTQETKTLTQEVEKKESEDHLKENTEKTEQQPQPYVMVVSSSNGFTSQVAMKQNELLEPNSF
# Method in brief: as §1
# EHF = target: T5, EHF (Homo sapiens, UniProt Q9NZC4 1-300); conditions: protein: recombinant; tags: N-terminal GST; dsDNA, one strand shown
# T5 sequence: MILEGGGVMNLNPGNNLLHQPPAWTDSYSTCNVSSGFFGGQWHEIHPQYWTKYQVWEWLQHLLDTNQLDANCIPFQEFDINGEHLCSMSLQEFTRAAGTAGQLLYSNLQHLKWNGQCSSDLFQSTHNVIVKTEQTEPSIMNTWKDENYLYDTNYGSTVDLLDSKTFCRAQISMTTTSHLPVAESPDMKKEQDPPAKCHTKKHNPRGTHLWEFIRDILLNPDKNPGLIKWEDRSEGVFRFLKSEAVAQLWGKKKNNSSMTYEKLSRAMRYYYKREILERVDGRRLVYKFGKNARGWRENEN
# Method in brief: as §1
# SPI1 = SPI1 (Homo sapiens, UniProt P17947 1-270); conditions: protein: recombinant; tags: N-terminal GST; dsDNA, one strand shown
# Method in brief: as §1
# SPIB = SPIB (Homo sapiens, UniProt Q01892 1-262); conditions: protein: recombinant; tags: N-terminal GST; dsDNA, one strand shown
# Sequence of SPIB (Q01892 whole entry): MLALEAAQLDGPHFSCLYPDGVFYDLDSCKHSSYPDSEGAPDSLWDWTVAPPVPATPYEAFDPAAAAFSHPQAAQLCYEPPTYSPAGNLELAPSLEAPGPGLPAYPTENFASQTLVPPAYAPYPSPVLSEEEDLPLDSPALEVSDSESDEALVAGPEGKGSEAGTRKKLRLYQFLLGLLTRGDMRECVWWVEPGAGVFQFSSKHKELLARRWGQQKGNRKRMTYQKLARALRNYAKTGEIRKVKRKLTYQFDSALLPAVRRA
# Method in brief: as §1
# ELK3 = target: T6, ELK3 (Homo sapiens, UniProt P41970 1-407); conditions: protein: recombinant; tags: N-terminal GST; dsDNA, one strand shown
# T6 sequence: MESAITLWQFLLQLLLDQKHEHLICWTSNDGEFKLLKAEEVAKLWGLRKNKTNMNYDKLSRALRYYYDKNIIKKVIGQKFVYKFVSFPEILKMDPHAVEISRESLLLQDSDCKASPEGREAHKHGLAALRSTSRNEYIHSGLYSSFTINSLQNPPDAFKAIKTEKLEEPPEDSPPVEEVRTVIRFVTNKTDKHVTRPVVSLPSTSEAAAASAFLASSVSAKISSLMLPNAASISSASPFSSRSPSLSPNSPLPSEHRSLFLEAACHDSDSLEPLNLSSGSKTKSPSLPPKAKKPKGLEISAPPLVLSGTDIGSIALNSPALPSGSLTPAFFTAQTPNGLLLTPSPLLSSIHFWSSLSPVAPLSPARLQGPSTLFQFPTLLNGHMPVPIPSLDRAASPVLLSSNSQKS
# Method in brief: as §1
# FEV = target: T7, FEV (Homo sapiens, UniProt Q99581 1-238); conditions: protein: recombinant; tags: N-terminal GST; dsDNA, one strand shown
# T7 sequence: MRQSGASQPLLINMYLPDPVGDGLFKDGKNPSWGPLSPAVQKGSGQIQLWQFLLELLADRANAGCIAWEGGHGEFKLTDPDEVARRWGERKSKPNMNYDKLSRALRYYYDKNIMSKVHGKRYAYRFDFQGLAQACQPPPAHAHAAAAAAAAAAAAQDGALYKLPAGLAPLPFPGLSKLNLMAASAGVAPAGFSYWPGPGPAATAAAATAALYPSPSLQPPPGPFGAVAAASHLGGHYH
# Method in brief: as §1
# ETV5 = ETV5 (Homo sapiens, UniProt P41161 1-510); conditions: protein: recombinant; tags: N-terminal GST; dsDNA, one strand shown
# Sequence of ETV5 (P41161 whole entry): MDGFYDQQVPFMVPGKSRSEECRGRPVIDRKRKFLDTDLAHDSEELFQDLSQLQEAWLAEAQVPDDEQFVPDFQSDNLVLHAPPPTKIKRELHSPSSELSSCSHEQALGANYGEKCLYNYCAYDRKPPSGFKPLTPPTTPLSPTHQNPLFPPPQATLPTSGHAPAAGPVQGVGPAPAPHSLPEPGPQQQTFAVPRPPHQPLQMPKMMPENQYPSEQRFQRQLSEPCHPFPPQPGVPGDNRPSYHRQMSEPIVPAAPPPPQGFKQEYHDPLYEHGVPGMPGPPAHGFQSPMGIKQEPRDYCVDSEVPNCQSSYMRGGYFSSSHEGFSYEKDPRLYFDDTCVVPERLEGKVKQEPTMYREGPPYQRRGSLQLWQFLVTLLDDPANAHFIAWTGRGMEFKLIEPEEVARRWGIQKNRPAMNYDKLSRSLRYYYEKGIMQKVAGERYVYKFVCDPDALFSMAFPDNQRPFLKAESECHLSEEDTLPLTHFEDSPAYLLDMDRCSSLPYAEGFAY
# Method in brief: as §1
# HSF1 = HSF1 (Homo sapiens, UniProt Q00613 1-529); conditions: protein: recombinant; tags: N-terminal GST; chain copies: 3; dsDNA, one strand shown
# Sequence of HSF1 (Q00613 whole entry): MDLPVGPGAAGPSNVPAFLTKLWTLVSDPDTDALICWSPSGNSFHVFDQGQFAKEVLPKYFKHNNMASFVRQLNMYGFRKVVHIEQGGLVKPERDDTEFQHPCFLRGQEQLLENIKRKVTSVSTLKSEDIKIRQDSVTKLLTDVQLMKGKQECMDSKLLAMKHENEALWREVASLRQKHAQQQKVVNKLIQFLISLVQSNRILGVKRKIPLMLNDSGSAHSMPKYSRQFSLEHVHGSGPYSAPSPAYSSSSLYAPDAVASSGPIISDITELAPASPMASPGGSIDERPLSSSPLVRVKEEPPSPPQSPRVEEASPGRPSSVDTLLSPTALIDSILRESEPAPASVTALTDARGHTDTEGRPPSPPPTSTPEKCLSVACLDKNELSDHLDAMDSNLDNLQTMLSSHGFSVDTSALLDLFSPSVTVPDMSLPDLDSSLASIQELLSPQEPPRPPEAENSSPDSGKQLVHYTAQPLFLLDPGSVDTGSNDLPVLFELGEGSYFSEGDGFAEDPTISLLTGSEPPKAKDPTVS
# Method in brief: as §1
# SPIC = target: T8, SPIC (Homo sapiens, UniProt Q8N5J4 1-248); conditions: protein: recombinant; tags: N-terminal GST; dsDNA, one strand shown
# T8 sequence: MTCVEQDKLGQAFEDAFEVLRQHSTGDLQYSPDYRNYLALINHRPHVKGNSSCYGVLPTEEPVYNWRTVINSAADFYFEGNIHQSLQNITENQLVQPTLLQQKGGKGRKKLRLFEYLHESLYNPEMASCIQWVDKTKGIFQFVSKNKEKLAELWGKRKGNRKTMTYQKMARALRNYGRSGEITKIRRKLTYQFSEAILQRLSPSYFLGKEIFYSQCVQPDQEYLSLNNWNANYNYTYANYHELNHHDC
# Method in brief: as §1
# ELF4 = ELF4 (Homo sapiens, UniProt Q99607 1-663); conditions: protein: recombinant; tags: N-terminal GST; dsDNA, one strand shown
# Sequence of ELF4 (Q99607 whole entry): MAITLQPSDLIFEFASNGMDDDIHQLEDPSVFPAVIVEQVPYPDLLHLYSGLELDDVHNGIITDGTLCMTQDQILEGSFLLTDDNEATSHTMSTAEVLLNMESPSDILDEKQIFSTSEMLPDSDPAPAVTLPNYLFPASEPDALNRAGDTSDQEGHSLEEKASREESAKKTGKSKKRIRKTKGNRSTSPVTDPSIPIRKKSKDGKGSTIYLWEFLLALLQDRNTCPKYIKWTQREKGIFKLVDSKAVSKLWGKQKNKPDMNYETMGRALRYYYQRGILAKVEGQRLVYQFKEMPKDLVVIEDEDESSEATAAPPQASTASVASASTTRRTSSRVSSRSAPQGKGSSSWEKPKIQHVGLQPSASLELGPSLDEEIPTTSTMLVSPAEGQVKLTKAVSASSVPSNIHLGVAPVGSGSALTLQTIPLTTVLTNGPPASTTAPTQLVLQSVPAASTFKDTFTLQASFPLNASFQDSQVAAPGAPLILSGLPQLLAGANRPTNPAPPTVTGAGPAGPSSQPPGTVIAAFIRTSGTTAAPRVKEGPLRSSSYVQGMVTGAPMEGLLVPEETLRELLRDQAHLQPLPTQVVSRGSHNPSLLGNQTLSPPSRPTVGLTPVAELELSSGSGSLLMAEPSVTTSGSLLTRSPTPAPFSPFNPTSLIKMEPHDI
# Method in brief: as §1
# ELK4 = target: T9, ELK4 (Homo sapiens, UniProt P28324-2 1-405); conditions: protein: recombinant; tags: N-terminal GST; dsDNA, one strand shown
# T9 sequence: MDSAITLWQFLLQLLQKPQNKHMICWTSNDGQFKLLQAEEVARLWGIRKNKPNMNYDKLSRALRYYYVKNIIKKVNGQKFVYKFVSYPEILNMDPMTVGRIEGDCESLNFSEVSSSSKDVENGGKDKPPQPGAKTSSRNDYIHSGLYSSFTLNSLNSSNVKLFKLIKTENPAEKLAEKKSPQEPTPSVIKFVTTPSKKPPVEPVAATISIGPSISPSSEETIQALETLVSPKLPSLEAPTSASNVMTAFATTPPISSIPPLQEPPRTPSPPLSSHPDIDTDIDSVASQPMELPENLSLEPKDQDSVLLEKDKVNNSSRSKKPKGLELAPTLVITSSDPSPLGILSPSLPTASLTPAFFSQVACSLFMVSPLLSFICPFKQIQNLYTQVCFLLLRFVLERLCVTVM
# Method in brief: as §1
# ETV2 = target: T10, ETV2 (Homo sapiens, UniProt O00321 1-342); conditions: protein: recombinant; tags: N-terminal GST; dsDNA, one strand shown
# T10 sequence: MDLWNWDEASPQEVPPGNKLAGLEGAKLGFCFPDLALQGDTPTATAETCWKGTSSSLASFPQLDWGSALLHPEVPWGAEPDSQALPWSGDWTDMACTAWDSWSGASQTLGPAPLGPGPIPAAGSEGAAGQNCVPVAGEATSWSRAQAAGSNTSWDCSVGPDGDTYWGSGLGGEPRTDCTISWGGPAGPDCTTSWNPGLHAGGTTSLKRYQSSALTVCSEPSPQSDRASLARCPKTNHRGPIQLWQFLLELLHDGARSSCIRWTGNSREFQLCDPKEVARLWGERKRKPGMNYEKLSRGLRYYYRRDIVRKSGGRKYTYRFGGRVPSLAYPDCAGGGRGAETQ
# Method in brief: as §1
# ELF3 = target: T11, ELF3 (Homo sapiens, UniProt P78545 1-371); conditions: protein: recombinant; tags: N-terminal GST; dsDNA, one strand shown
# T11 sequence: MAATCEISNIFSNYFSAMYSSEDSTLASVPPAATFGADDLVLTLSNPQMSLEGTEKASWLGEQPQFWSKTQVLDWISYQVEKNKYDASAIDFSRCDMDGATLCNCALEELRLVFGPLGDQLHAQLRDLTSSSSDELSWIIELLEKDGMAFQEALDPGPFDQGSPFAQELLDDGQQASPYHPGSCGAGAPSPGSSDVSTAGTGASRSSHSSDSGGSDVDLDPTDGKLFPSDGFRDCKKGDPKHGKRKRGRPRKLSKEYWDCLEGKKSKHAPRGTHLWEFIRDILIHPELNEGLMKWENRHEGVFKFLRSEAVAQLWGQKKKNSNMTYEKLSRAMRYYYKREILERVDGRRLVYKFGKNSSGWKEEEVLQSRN
# Method in brief: as §1
# CRX = CRX (Homo sapiens, UniProt O43186 1-299); conditions: protein: recombinant; tags: N-terminal GST; dsDNA, one strand shown
# Sequence of CRX (O43186 whole entry): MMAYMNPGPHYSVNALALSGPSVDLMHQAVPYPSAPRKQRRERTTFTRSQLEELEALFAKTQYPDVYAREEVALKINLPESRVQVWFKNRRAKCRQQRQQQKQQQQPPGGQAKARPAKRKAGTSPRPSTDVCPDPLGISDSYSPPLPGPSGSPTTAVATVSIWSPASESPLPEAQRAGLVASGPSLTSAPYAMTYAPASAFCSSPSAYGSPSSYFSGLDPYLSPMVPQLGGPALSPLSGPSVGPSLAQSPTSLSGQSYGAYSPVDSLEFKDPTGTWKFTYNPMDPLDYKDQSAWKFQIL
# Method in brief: as §1
# ETV1 = ETV1 (Homo sapiens, UniProt P50549 1-477); conditions: protein: recombinant; tags: N-terminal GST; dsDNA, one strand shown
# Sequence of ETV1 (P50549 whole entry): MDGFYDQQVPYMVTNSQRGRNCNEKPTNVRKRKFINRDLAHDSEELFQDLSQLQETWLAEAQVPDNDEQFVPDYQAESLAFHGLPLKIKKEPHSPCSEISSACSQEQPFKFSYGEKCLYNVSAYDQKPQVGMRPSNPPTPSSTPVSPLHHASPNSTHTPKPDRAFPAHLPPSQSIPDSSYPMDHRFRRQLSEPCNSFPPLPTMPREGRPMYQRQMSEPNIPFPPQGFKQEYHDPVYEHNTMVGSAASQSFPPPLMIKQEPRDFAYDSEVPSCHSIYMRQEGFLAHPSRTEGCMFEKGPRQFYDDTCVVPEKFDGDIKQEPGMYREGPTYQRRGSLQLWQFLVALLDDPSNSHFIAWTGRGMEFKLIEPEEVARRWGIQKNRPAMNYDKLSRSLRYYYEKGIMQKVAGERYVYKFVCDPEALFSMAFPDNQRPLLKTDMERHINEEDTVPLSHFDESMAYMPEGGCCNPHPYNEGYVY
# Method in brief: as §1
sequence,measurement,setting,value
GGCCTA,binding signal,FLI1,"1.15 fold enrichment (6-mer frequency, TF over GST control)"
same,binding signal,ELK1,"1.22 fold enrichment (6-mer frequency, TF over GST control)"
same,binding signal,GABPA,"1.31 fold enrichment (6-mer frequency, TF over GST control)"
same,binding signal,ERG,"1.37 fold enrichment (6-mer frequency, TF over GST control)"
same,binding signal,ELF1,"1.3 fold enrichment (6-mer frequency, TF over GST control)"
same,binding signal,EHF,"1.23 fold enrichment (6-mer frequency, TF over GST control)"
same,binding signal,SPI1,"1.03 fold enrichment (6-mer frequency, TF over GST control)"
same,binding signal,SPIB,"1.04 fold enrichment (6-mer frequency, TF over GST control)"
same,binding signal,ELK3,"1.1 fold enrichment (6-mer frequency, TF over GST control)"
same,binding signal,FEV,"1.19 fold enrichment (6-mer frequency, TF over GST control)"
same,binding signal,ETV5,"1.22 fold enrichment (6-mer frequency, TF over GST control)"
same,binding signal,HSF1,"1.33 fold enrichment (6-mer frequency, TF over GST control)"
same,binding signal,SPIC,"1.1 fold enrichment (6-mer frequency, TF over GST control)"
same,binding signal,ELF4,"1.25 fold enrichment (6-mer frequency, TF over GST control)"
same,binding signal,ELK4,"1.25 fold enrichment (6-mer frequency, TF over GST control)"
same,binding signal,ETV2,"1.14 fold enrichment (6-mer frequency, TF over GST control)"
same,binding signal,ELF3,"1.22 fold enrichment (6-mer frequency, TF over GST control)"
same,binding signal,CRX,"1.39 fold enrichment (6-mer frequency, TF over GST control)"
same,binding signal,ETV1,"1.2 fold enrichment (6-mer frequency, TF over GST control)"
